In PubChem BioAssay (Tox21):
Values joined by “and” are separate entries in the source; they are usually repeats but may differ in a detail not shown here. Equal entries are not always repeated. Results filed as inconclusive are left out. Some structures have more than one record in an assay (separate samples or runs), and their calls can disagree. Active and inactive are the calls of the source. The call rests on the fitted dose curve; in most records, active means well fitted curve in the direction sought with a large enough effect in the repeat runs; inconclusive means weak or mixed curves; inactive means no such curve, though single readings can be large; an effect the other way counts as inactive or inconclusive.

Columns and labels:
[1] = qHTS RealTime-Glo MT Cell Viability Assay in HepG2 cells - 40 hour (AID 1224870); further: nearly all actives have a fitted effect of over 50% in size
Summary of the method: (§1)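 Real-time viability: cells seeded at 600 per well together with NanoLuc and cell-permeant prosubstrate, compounds added after 5 h incubation. Luminescence tracked at 0, 8, 16, 24, 32 and 40 h of exposure.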

[2] = A CellTox Green Cytotoxicity Assay to monitor cytotoxicity in HEK293 cells - 40 hour (AID 1224871); further: nearly all actives have a fitted effect of over 45% in size; further: potency means the concentration at half of the fitted maximal effect
Summary of the method: (§2)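 Nonlytic real-time cytotoxicity: HEK293 + CellTox Green reagent plated, 5 h preincubation, pintool compound addition (23 nL in DMSO), 37 C for 40 h, fluorescence measured at successive time points.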

[3] = qHTS RealTime-Glo MT Cell Viability Assay in HEK293 cells - 16 hour (AID 1224872); further: nearly all actives have a fitted effect of over 50% in size; further: potency means the concentration at half of the fitted maximal effect
Summary of the method: (§3)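 Viability tracked continuously by luminescence as live cells reduce a prosubstrate for NanoLuc; HEK293 cells preincubated 5 h, compound-treated at 37 C, and read at 0, 8, 16, 24, 32 and 40 h.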

[4] = qHTS RealTime-Glo MT Cell Viability Assay in HepG2 cells - 8 hour (AID 1224873); further: nearly all actives have a fitted effect of over 55% in size
Summary of the method: as §1

[5] = qHTS RealTime-Glo MT Cell Viability Assay in HEK293 cells - 40 hour (AID 1224874); details: RealTime-Glo luminescence; max response: stronger effect = lower value; further: nearly all actives have a fitted effect of over 50% in size; further: potency means the concentration at half of the fitted maximal effect
Summary of the method: (§4)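 Cells were seeded together with NanoLuc luciferase and a prosubstrate that viable cells reduce to a luciferase substrate. After a 5 h incubation at 37 C/5% CO2, compounds were added and luminescence was measured repeatedly during 40 h of treatment.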

[6] = A CellTox Green Cytotoxicity Assay to monitor cytotoxicity in HEK293 cells - 24 hour (AID 1224875); further: series mostly up to about 77 µM; nearly all actives have a fitted effect of over 45% in size
Summary of the method: as §2

[7] = qHTS RealTime-Glo MT Cell Viability Assay in HepG2 cells - 32 hour (AID 1224877); further: nearly all actives have a fitted effect of over 55% in size
Summary of the method: (§5)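 Viability was tracked continuously by NanoLuc luminescence from prosubstrate reduced by living HepG2 cells, at successive time points over 40 h of compound exposure. Cells with reagent were preincubated 5 h at 37 °C before compound addition.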

[8] = A CellTox Green Cytotoxicity Assay to monitor cytotoxicity in HepG2 cells - 24 hour (AID 1224878); further: nearly all actives have a fitted effect of over 45% in size; further: potency means the concentration at half of the fitted maximal effect
Summary of the method: (§6)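 Read-out is fluorescence of a cyanine dye excluded from live cells that stains DNA of dead HepG2 cells, with signal proportional to cytotoxicity. Plates were read at 0, 8, 16, 24, 32 and 40 h after compound addition.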

[9] = A CellTox Green Cytotoxicity Assay to monitor cytotoxicity in HepG2 cells - 40 hour (AID 1224879); further: nearly all actives have a fitted effect of over 40% in size; further: potency means the concentration at half of the fitted maximal effect
Summary of the method: as §6

[10] = qHTS RealTime-Glo MT Cell Viability Assay in HEK293 cells - 0 hour (AID 1224880); further: nearly all actives have a fitted effect of over 45% in size; further: potency means the concentration at half of the fitted maximal effect
Summary of the method: as §4

[11] = A CellTox Green Cytotoxicity Assay to monitor cytotoxicity in HEK293 cells - 32 hour (AID 1224881); further: nearly all actives have a fitted effect of over 40% in size; further: potency means the concentration at half of the fitted maximal effect
Summary of the method: as §2

[12] = A CellTox Green Cytotoxicity Assay to monitor cytotoxicity in HepG2 cells - 0 hour (AID 1224882); further: nearly all actives have a fitted effect of over 35% in size; further: potency means the concentration at half of the fitted maximal effect
Summary of the method: as §6

[13] = A CellTox Green Cytotoxicity Assay to monitor cytotoxicity in HepG2 cells - 32 hour (AID 1224883); further: nearly all actives have a fitted effect of over 50% in size; further: potency means the concentration at half of the fitted maximal effect
Summary of the method: as §6

[14] = A CellTox Green Cytotoxicity Assay to monitor cytotoxicity in HEK293 cells - 8 hour (AID 1224884); further: nearly all actives have a fitted effect of over 35% in size; further: potency means the concentration at half of the fitted maximal effect
Summary of the method: as §2

[15] = qHTS RealTime-Glo MT Cell Viability Assay in HepG2 cells - 16 hour (AID 1224885); further: nearly all actives have a fitted effect of over 50% in size
Summary of the method: as §5

[16] = qHTS RealTime-Glo MT Cell Viability Assay in HEK293 cells - 24 hour (AID 1224886); further: nearly all actives have a fitted effect of over 50% in size; further: potency means the concentration at half of the fitted maximal effect
Summary of the method: as §3

[17] = qHTS RealTime-Glo MT Cell Viability Assay in HEK293 cells - 8 hour (AID 1224887)
Summary of the method: as §4

[18] = A CellTox Green Cytotoxicity Assay to monitor cytotoxicity in HEK293 cells - 16 hour (AID 1224888); further: nearly all actives have a fitted effect of over 35% in size; further: potency means the concentration at half of the fitted maximal effect
Summary of the method: as §2

[19] = A CellTox Green Cytotoxicity Assay to monitor cytotoxicity in HepG2 cells - 16 hour (AID 1224876); further: nearly all actives have a fitted effect of over 45% in size; further: potency means the concentration at half of the fitted maximal effect
Summary of the method: as §6

[20] = qHTS RealTime-Glo MT Cell Viability Assay in HepG2 cells - 0 hour (AID 1224889); further: nearly all actives have a fitted effect of over 50% in size; further: potency means the concentration at half of the fitted maximal effect
Summary of the method: as §5
On the % scale 0 is the no-effect control and ±100 the full control effect.

COC(=O)CCC(=O)OC
inactive: Potency [1] | Potency [2] | Potency [3] | Potency [4] | max response [5] -3.79% and 17.6% | Potency [6] | Potency [7] | Potency [8] | Potency [9] | Potency [10] | Potency [11] | Potency [12] | Potency [13] | Potency [14] | Potency [15] | Potency [16] | Potency [17] | Potency [18]

CN(C)c1nc(N(C)C)nc(N(C)C)n1
inactive: Potency [1] | Potency [2] | Potency [3] | Potency [4] | max response [5] -18.5% and -1.64% | Potency [6] | Potency [19] | Potency [7] | Potency [8] | Potency [9] | Potency [10] | Potency [11] | Potency [12] | Potency [13] | Potency [14] | Potency [15] | Potency [16] | Potency [17] | Potency [18]

COC(=O)c1ccccc1
inactive and 12.3 µM (active): Potency [16]
inactive: Potency [1] | Potency [2] | Potency [3] | Potency [4] | max response [5] 7.68% | Potency [6] | Potency [7] | Potency [8] | Potency [9] | Potency [10] | Potency [11] | Potency [12] | Potency [13] | Potency [14] | Potency [15] | Potency [17] | Potency [18] | Potency [20]
active: Potency [5] 12.3 µM

O=C(c1ccccc1)c1ccccc1O
inactive: Potency [1] | Potency [3] | Potency [4] | Potency [6] | Potency [7] | Potency [8] | Potency [9] | Potency [10] | Potency [11] | Potency [12] | Potency [13] | Potency [14] | Potency [15] | Potency [16] | Potency [17] | Potency [18] | Potency [20]

CC(C)OB(OC(C)C)OC(C)C
inactive: Potency [2] | Potency [3] | Potency [4] | max response [5] -5.59% and -12.5% | Potency [6] | Potency [19] | Potency [7] | Potency [8] | Potency [9] | Potency [10] | Potency [11] | Potency [12] | Potency [13] | Potency [14] | Potency [15] | Potency [16] | Potency [17] | Potency [18]

Nc1ccccc1N
active: Potency [2] 50.1 µM | Potency [9] 28.2 µM | Potency [11] 50.1 µM | Potency [13] 50.1 µM | Potency [14] 50.1 µM | Potency [18] 50.1 µM
inactive: Potency [1] | Potency [4] | max response [5] -5.16% | Potency [7] | Potency [15] | Potency [16] | Potency [20]
50.1 µM (active) and inactive: Potency [12]
56.2 µM (active) and inactive: Potency [8]

CCCCNS(=O)(=O)c1ccccc1
inactive: Potency [1] | Potency [2] | Potency [4] | Potency [6] | Potency [7] | Potency [8] | Potency [9] | Potency [10] | Potency [11] | Potency [12] | Potency [14] | Potency [15] | Potency [17] | Potency [18] | Potency [20]
inactive and 6.16 µM (active): Potency [16]
inactive and 7.76 µM (active): Potency [3]

Cn1cnc([N+](=O)[O-])c1Sc1ncnc2nc[nH]c12
34.5 µM (active) and inactive: Potency [2]
active: Potency [5] 20.5 µM and 21.3 µM
inactive: Potency [1] | Potency [4] | Potency [19] | Potency [7] | Potency [8] | Potency [10] | Potency [12] | Potency [14] | Potency [15] | Potency [17] | Potency [18]
30.7 µM (active) and inactive: Potency [11]
54.5 µM (active) and inactive: Potency [9] | Potency [13]

CCCCC(CC)COP(=O)(OCC(CC)CCCC)OCC(CC)CCCC (stereo not drawn)
inactive: Potency [2] | Potency [3] | Potency [4] | max response [5] -14.5% | Potency [6] | Potency [19] | Potency [7] | Potency [8] | Potency [9] | Potency [10] | Potency [11] | Potency [12] | Potency [13] | Potency [14] | Potency [15] | Potency [16] | Potency [17] | Potency [18] | Potency [20]

Cc1ccc2c(n1)Oc1ccc(C(C)C(=O)OCC(=O)N(C)C)cc1C2 (stereo not drawn)
inactive: Potency [1] | Potency [2] | max response [5] -20.9% and -25.9% | Potency [6] | Potency [19] | Potency [7] | Potency [8] | Potency [9] | Potency [10] | Potency [11] | Potency [12] | Potency [14] | Potency [15] | Potency [16] | Potency [17] | Potency [18] | Potency [20]

CCC(C)CO (stereo not drawn)
inactive: Potency [1] | Potency [2] | Potency [3] | Potency [4] | Potency [6] | Potency [7] | Potency [10] | Potency [11] | Potency [14] | Potency [15] | Potency [17] | Potency [18] | Potency [20]
inactive and 24.5 µM (active): Potency [16]
inactive and 38.9 µM (active): Potency [19]
inactive and 43.6 µM (active): Potency [8] | Potency [9] | Potency [12] | Potency [13]

C[C@]12CC[C@H]3[C@@H](CCC4=CC(=O)CC[C@@]43C)[C@@H]1CC[C@@H]2C(=O)CO
inactive: Potency [1] | Potency [2] | Potency [4] | Potency [19] | Potency [7] | Potency [8] | Potency [9] | Potency [11] | Potency [12] | Potency [14] | Potency [15] | Potency [17] | Potency [18]
active: Potency [5] 38.9 µM | Potency [10] 17.4 µM | Potency [16] 24.5 µM | Potency [20] 4.36 µM and 9.52 µM

CC(=O)O[C@]1(C(C)=O)CC[C@H]2[C@@H]3C=C(Cl)C4=CC(=O)[C@@H]5C[C@@H]5[C@]4(C)[C@H]3CC[C@@]21C
21.9 µM (active) and inactive: Potency [3]
active: Potency [16] 21.9 µM
inactive: Potency [1] | Potency [2] | Potency [4] | Potency [19] | Potency [7] | Potency [8] | Potency [9] | Potency [10] | Potency [11] | Potency [12] | Potency [14] | Potency [17] | Potency [18] | Potency [20]
